ERK EGF inh: qHTS Assay for Inhibitors of the ERK Signaling Pathway using a Homogeneous Screening Assay; Stimulation with EGF; Potency, µM (series often up to 11.5 µM), inactives show top-dose activity change, negative = inhibition, hits mostly inhibitors; HEK293-V1b, EGF-stimulated phospho-ERK AlphaScreen; hit rate 0.41% among 130,000; active = well fitted inhibition curve with a large enough effect;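 also: plate controls were stimulated vehicle wells for no effect and unstimulated vehicle basal for full effect; nearly all actives have a fitted effect of over 55% in size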
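Compounds are titrated over HEK293-V1b cells kept overnight in 1% FBS. After 30 min at 37C, EGF (25 nM final) triggers ERK phosphorylation for 5 min, measured by AlphaScreen in lysates.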
The depositor's hits bear a star; [ ] = dose if it differs, or a comment. The entries come from a sample that favours hits as a whole. Potency is read from the fitted curve at half-maximal effect.

SMILES	ERK EGF inh
N#C/C(=C/c1ccco1)C(N)=S	-7%[57.5 µM]
NCCC[C@@H](CC(=O)N[C@@H]1CCNC[C@H]1C(=O)N[C@H](CC(=O)N[C@@H](CCC(=O)O)CC(=O)O)Cc1ccccc1)NC(=O)C[C@H](Cc1ccccc1)NC(=O)[C@@H]1CCCC[C@H]1N	-3%
CC(C)Oc1ccc(Nc2ncnc3ccccc23)cc1	-7%
CC12C=C(/C=C/CCc3ccco3)C(C)(C1)[C@H](CCc1ccco1)CC2=O (some centres not stated)	-3%
Cc1cn(C2CC(N=[N+]=[N-])C(CO)O2)c(=O)[nH]c1=O (configuration not stated)	6%
CCOC(=O)CC(C(=O)OCC)C1CCCCC1=O (configuration not stated)	0%
O=[N+]([O-])c1cccc(-c2ccc(C(=S)N3CCN(c4ccccc4)CC3)o2)c1	25µM*
CN(C)c1ncc2nc(-c3ccc(F)cc3)c(=O)n(C3CC3)c2n1	-15%
O=C(/C=C/c1ccco1)Nc1nc(-c2ccccn2)cs1	1%
Fc1ccc([C@H]2CCNC[C@H]2COc2ccc3c(c2)OCO3)cc1	-2%
COc1ccccc1-c1cn[nH]c1-c1ccc(OCc2ccc([N+](=O)[O-])cc2)cc1O	8%[57.5 µM]
COc1c2c(cc3c1C(NC(N)=O)[N+](C)(C)CC3)OCO2 (configuration not stated)	4%
COc1cccc(/C=N/NC(=O)CNC(=O)COc2ccccc2)c1O	-3%[57.5 µM]
Cc1nc(NCc2ccccc2)c2nc(-c3ccccc3)n(CCN3CCCCC3)c2n1	-4%
COCc1ccc(CN2CCc3c([nH]c4ccccc34)C2C(C)(C)C)o1 (configuration not stated)	-5%
COc1ccccc1-c1nccc(NCc2cccc(C)c2)n1	27%
CCSc1ccc(C(=O)Nc2cccc(C)n2)cc1[N+](=O)[O-]	-7%
COC1=C(Nc2ccc(C)cc2)C(=O)c2ccccc2C1=O	11µM*
CCNc1ncc2nc(-c3ccccc3)c(=O)n(C3CC3)c2n1	18%
COC(=O)c1ccc(C(NC(=O)OCc2ccccc2)/C(F)=C/[C@@H](C)C(=O)NC2CCCCC2)cc1 (some centres not stated)	9%
COc1ccc(C2c3c(ncn(CCCO)c3=N)Oc3ccc4ccccc4c32)cc1 (configuration not stated)	40µM*
CN1CCN(c2ncc3nc(CCc4ccccc4)c(=O)n(CCC#N)c3n2)CC1	8%
CN1C(=O)/C(=C/C=C2/CCCN2C)N(C)C1=S	-2%
O=C1C(NS(=O)(=O)c2ccccc2)=C(N2CCN(c3ccc(F)cc3)CC2)C(=O)c2ccccc21	25µM*
Cc1nn(C)cc1CN1CCCC(C(=O)c2ccc(-c3ccccc3)cc2)C1 (configuration not stated)	-12%
SMILES	ERK EGF inh
CCN(CC)S(=O)(=O)c1cc(NC(=O)Cn2ncc(Cl)c(Cl)c2=O)ccc1C	20µM*
N#Cc1ccc(CN2CCCC3(CCN(S(=O)(=O)c4ccccc4)CC3)C2)cc1	7%
O=C(NN1CCN(Cc2ccccc2Cl)CC1)c1ccc(Cl)cc1	7%
CCN(CC)c1ncnc2scc(C3COc4ccccc4O3)c12 (configuration not stated)	0%
CN1CCN(CC(=O)NN2CC(=O)N(c3ccc(F)cc3)CC2=O)CC1	2%[57.5 µM]
COCC(C)Nc1ccc(S(=O)(=O)N2CCCC2)cc1[N+](=O)[O-] (configuration not stated)	6%
C=C(C(C)=O)C(O)c1ccc2ccccc2c1 (configuration not stated)	1%
O=C1c2cccc(Sc3ccccc3)c2C(=O)c2c(Sc3ccccc3)cccc21	7.1µM*
COc1cc2oc(-c3ccccc3)cc(=O)c2cc1OC	6%
CCNc1ncc2nc(-c3ccc(OC)cc3)c(=O)n(-c3ccc(OC)cc3)c2n1	-4%
Cc1nc2ccccc2nc1OCC(=O)Nc1ccc(F)cc1	-11%
O=C(NC1=NCCS1)c1ccc(Cl)c(S(=O)(=O)N2CCc3ccccc32)c1	-11%[57.5 µM]
Cc1sc(N/N=C/c2ccco2)nc1-c1ccccc1	-10%
NC(=O)CC[C@@H]1NC(=O)[C@H](Cc2ccccc2)NC(=O)[C@H](Cc2ccc(O)cc2)NC(=O)[C@@H](N)CSSC[C@@H](C(=O)N2CCC[C@H]2C(=O)N[C@@H](CCCN=C(N)N)C(=O)NCC(N)=O)NC(=O)[C@H](CC(N)=O)NC1=O	1%
Cc1cccc2cc(/C=N/NC(=O)c3ccccc3O)c(Cl)nc12	20µM*
COC(=O)C1(C(C)=O)CC2=CC[C@@H]3C(=O)N(c4ccccc4)C(=O)[C@@H]3[C@@H]2Cc2ccccc2[C@@H]1C[N+](=O)[O-] (some centres not stated)	-15%
Cc1ccc(N=CC2=C(O)CC(c3ccccc3Cl)CC2=O)cc1 (configuration not stated)	20µM*
Nc1ncnc2c1ncn2[C@@H]1O[C@H](C(=O)NC2CC2)[C@H](O)[C@H]1O	-5%
COc1cc2c(cc1OC)C(/C=C/c1ccc(OC)c(OC)c1OC)=NCC2	18%
CN1Cc2c(C(=O)OC(C)(C)C)ncn2-c2ccsc2C1=O	-12%
COc1ccc(C2c3cc(OC)c(OC)cc3Cc3c4cc(OC)c(OC)cc4cc[n+]32)cc1OC (configuration not stated)	-11%
O=C(N[C@@H](c1ccccc1)[C@@H]1C[C@H]1C(=O)NCc1ccccc1)OCc1ccccc1	0%
N[C@H](CCC(=O)N[C@H](CSN=O)C(=O)NCC(=O)O)C(=O)O	-13%
O=C(N[C@@H](Cc1ccccc1)C(=O)OCc1ccccc1)c1nc[nH]c1C(=O)NC(c1ccccc1)c1ccccc1	40µM*
CCCCCC(=O)CC[C@@H]1[C@@H](C/C=C\CCCC(=O)O)[C@@H](O)C[C@H]1O	6%
SMILES	ERK EGF inh
CC(=O)OC1COC(OC2C(O)C(C)OC(OC3C(OC4CCC5(C)C(CCC6(C)C5CC=C5C7CC(C)(C)CCC7(C(=O)O)CCC56C)C4(C)CO)OCC(O)C3O)C2O)C(O)C1OC(C)=O (configuration not stated)	20µM*
CCCCCCCCCCOCCC(=O)O	-1%
CCCCCCN(C(=O)CCCCCN1C(=O)NC(C2CCCCC2)C(C(=O)OCc2ccccc2)=C1C)C(C(=O)NCCCC)c1ccc(OCC(=O)OC)c(C(=O)OC)c1 (configuration not stated)	4%
COc1cccc(/C=N/Nc2ncnc3c2ncn3Cc2ccccc2)c1O	13µM*
COc1cccc(N2CCN(c3ncnc4c3[nH]c3ccccc34)CC2C)c1 (configuration not stated)	14µM*
Cc1ccc(Nc2ncnc3ccccc23)cc1	25µM*
CN(C)c1ccc(CNC(=O)[C@@]2(C)C=C[C@@H](Cc3ccccc3)N2C)cc1	0%
COc1ccc(C)cc1N1C(=N)/C(=C2/Nc3ccccc3S2)C(c2ccccc2)C1=O (configuration not stated)	20µM*
COc1ccc(C(=O)/C=C/Sc2nc3ccccc3o2)cc1	28µM*
COc1ccc(-c2nc(-c3ccccc3)oc2Nc2ccccc2C)cc1	-9%
N#CC(C#N)=C1C=CC=CN1/C(=C\c1ccco1)C(=O)c1ccccc1	14µM*
COc1cc2c(cc1O)-c1ccccc1CN(C)C2	-2%
CC1CCN(S(=O)(=O)c2ccccc2[N+](=O)[O-])CC1	-2%
COc1cccc(N=c2oc3cc(O)ccc3cc2C(=O)NCC2CCCO2)c1 (configuration not stated)	28µM*
O=C(Nc1ccc([N+](=O)[O-])cc1Cl)c1cc(Cl)ccc1O	-10%
CC1C/C(=N/Nc2ccc([N+](=O)[O-])cc2[N+](=O)[O-])CC(C)(C)C1 (configuration not stated)	13µM*
C/C(=N\Nc1cc(C)nc(NCc2ccccc2)n1)c1cccc([N+](=O)[O-])c1	-7%[57.5 µM]
C=CCOC(=O)NC(CC(=Nc1ccc(OC)cc1)C(=O)OC)c1ccccc1 (configuration not stated)	-14%
c1cncc(CNc2ncncc2-c2ccc3c(c2)OCO3)c1	19%
Cc1cnc(CNc2nc(-c3ccc(N(C)C)cc3)nc3ccccc23)cn1	20%
O=C(O)c1ccc(/C=N/N2CCN(Cc3cccc4ccccc34)CC2)cc1	0%
CN(Cc1ccco1)c1ncnc2ccc(-c3ccc4c(c3)OCO4)cc12	23%
C/C(=N\N(C)C)C1=C(O)c2ccccc2C1=O	3%
Nc1ncnc2nc(-c3ccc(N4CCOCC4)nc3)cc(-c3cccc(Br)c3)c12	2%
COc1ccc(/C=N/Nc2nc(-c3cccc(S(=O)(=O)N4CCCC4)c3)cs2)cc1OC	-3%
